Source: PubChem BioAssay (National Center for Advancing Translational Sciences (NCATS))
TbPYK inhibitor: T. brucei pyruvate kinase inhibition. actives 0.12% (n = 410,000). TbPYK enzyme, Kinase-Glo Plus ATP luminescence, 45 min. AID 624173. Potency, µM (top dose mostly 76.8 µM), for the others: at the highest dose activity, negative = inhibition, hits mostly inhibitors; also: potency is read from the fitted curve at half-maximal effect; % is scaled to controls: 0 for no effect and ±100 for the full control effect; nearly all actives have a fitted effect of over 50% in size
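Luminescent Kinase-Glo Plus end-point after 45 min room-temperature reaction of T. brucei pyruvate kinase started with 130 uM ADP (final). Buffer TEA 50 mM pH 7.2 with KCl, MgCl2, BSA, Tween-20; titration-based qHTS with fitted concentration-effect curves.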
Shiga toxin inh: Shiga toxin inhibition | actives 9.2% (n = 290,000) | Vero cells, Shiga toxin protein synthesis inhibition reporter | inhibition, % at 38.7 µM; in the data active = inhibition mostly above about 28%, no sharp cut-off; inactive = mostly below about 43%; also: 0% is about no effect
Cycloheximide cs: counter-screen hit for Shiga toxin inhibitors, cycloheximide; cell reporter, cycloheximide protein synthesis inhibition counterscreen; max response, %; actives 12% (n = 300,000); in the data active = max response mostly above about 13%, no sharp cut-off; inactive = mostly below about 14%; also: read at 38.3 µM for the half of the compounds with a filed dose; 0% is about no effect
LmPK inh: LmPK (Leishmania mexicana) enzyme inhibition; Q27686; purified LmPK, Kinase-Glo ATP luminescence, 1 h; Potency, µM (titrated, usually from 57.5 µM), inactives show at the top dose activity change, negative = inhibition, hits mostly inhibitors; actives 0.37% (n = 290,000); AID 1721; also: potency is read from the fitted curve at half-maximal effect; % is scaled to controls: 0 for no effect and ±100 for the full control effect
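Pyruvate kinase activity monitored as ATP production (luciferase luminescence). Conditions: 0.1 nM enzyme, 0.5 mM PEP, 0.1 mM ADP, 1 h, RT; normalized against uninhibited and no-enzyme wells.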
FBPA Giardia inh: blocks Giardia fructose-bisphosphate aldolase activity; A8B2U2; Potency, µM (titrated, usually from 59.6 µM), for the others: top-dose activity, negative = inhibition, hits mostly inhibitors; actives 0.71% (n = 290,000); purified Giardia FBPA; also: potency is read from the fitted curve at half-maximal effect; % is scaled to controls: 0 for no effect and ±100 for the full control effect; nearly all actives have a fitted effect of over 55% in size
Target sequence (A8B2U2 whole entry, looked up): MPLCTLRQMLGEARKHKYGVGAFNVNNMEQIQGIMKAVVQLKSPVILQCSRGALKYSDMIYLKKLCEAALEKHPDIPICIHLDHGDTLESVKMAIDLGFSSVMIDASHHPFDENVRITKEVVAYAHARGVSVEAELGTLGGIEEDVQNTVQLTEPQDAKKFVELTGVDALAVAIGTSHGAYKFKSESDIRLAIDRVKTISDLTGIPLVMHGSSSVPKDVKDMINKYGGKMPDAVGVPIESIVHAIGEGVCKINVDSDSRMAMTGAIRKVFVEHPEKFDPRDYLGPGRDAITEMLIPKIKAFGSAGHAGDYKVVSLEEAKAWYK
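40 nM FBPA preincubated 10 min at RT with compound (up to 57.5 uM final), then substrate plus GAPDH/TPI/NAD/arsenate coupling and diaphorase/resazurin added. Fluorescence read after 20 min at RT, 525/598 nm.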
Sm TGR block: inhibitors of Schistosoma mansoni thioredoxin glutathione reductase | purified TGR, DTNB reduction, TNB absorbance 405 nm | Q962Y6 | actives 3% (n = 360,000) | Potency, µM (series often up to 114 µM), for the others: at the highest dose activity change, negative = inhibition, hits mostly inhibitors; also: potency is read from the fitted curve at half-maximal effect; % is scaled to controls: 0 for no effect and ±100 for the full control effect; nearly all actives have a fitted effect of over 60% in size
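Kinetic colorimetric format: TGR-catalysed, NADPH-driven DTNB reduction monitored via TNB absorbance. Enzyme dispensed at 20 nM; compound exposure 15 min at room temperature before reaction start.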
Numbers without * were called inactive; ? = inconclusive; nt = not tested or not shown; + = active, no number; [ ] = dose if it differs, or a comment. Shown is part of a subset that was picked to be rich in hits. Unless noted, calls follow the shape of the dose curve; as a rule, active = well fitted curve in the direction sought with a large enough effect; inconclusive = small, poorly fitted or top-dose-only effect, or another doubt; inactive = no such curve, though single readings can be large; an effect the other way counts as inactive or inconclusive.

SMILES	TbPYK inhibitor	Shiga toxin inh	Cycloheximide cs	LmPK inh	FBPA Giardia inh	Sm TGR block
COc1ccc(NC(=O)Cn2c(=O)oc3cc(S(=O)(=O)NCc4ccccc4)ccc32)c(OC)c1	-8.4%[15.4 µM]	nt	nt	nt	nt	2.9%
CC(=O)N1CCC[C@@]2(CCN(C(c3ccccc3)c3ccccc3)C2)C1	-3.2%	nt	nt	nt	5.8%	nt
CCCC(=O)OCC(=O)Nc1ccc2c(c1)OCO2	-3.9%	29.1	15.2*	8.1%	0.5%	-4.5%
CCOP(=O)(OCC)/C(=N/OC(=O)c1ccc(Cl)cc1Cl)C(N)=O	-6.0%	9.4	-2.4	2.7%	-28.8%	6.31µM*
CCOc1ccc(NC(=O)CN(C)C(=O)C2CC(=O)N(CCc3ccccc3)C2)cc1OCC (stereo not drawn)	4.1%	nt	nt	nt	nt	-7.7%
COc1cc(OC)cc(C(=O)O/N=C(\N)c2cccc(C)c2)c1	4.3%	43.9	13.0	1.2%	11.6%	-7.2%
COc1ccc(-c2nc3ccccc3o2)cc1NC(=O)C(C)(C)Oc1ccc(Br)cc1	4.7%	nt	nt	nt	nt	15.0%
COC(=O)NC(c1ccccc1)C(C(=O)OC)C(=O)OC (stereo not drawn)	nt	nt	nt	nt	2.3%[12.9 µM]	nt
COc1cccc(-c2nn3c(-c4ccco4)nnc3s2)c1	nt	36.5	4.4	6.3%	2.8%	44.7µM*
COc1cc(-c2nnc(SCC(=O)c3cc(C)n(CC4CCCO4)c3C)o2)cc(OC)c1OC (stereo not drawn)	-3.2%	+	64.2*	0.6%	-15.2%	-22.5%
CN(CC(=O)Nc1ccc(Cl)c(C(F)(F)F)c1)C(=O)CCN1C(=O)C2CC=CCC2C1=O (stereo not drawn)	-6.5%	nt	nt	nt	nt	3.1%
Nc1c(-c2nc(-c3ccccc3Cl)no2)nnn1-c1ccccc1F	-3.9%	nt	nt	nt	nt	-2.1%
Cc1ccccc1N(CC(=O)N/N=C/c1cc(Br)c(C)o1)S(C)(=O)=O	-12.1%	-5.6	-2.2	5.1%	-6.6%	79.4µM*
C[C@H](CO)N1C[C@H](C)[C@@H](CN(C)Cc2ccc(Oc3ccccc3)cc2)Oc2cc(Br)ccc2S1(=O)=O	-8.0%	nt	nt	nt	nt	nt
CCOc1cc(C(=O)Nc2cccnc2)cc(OCC)c1OCC	3.9%	22.5	0.3	1.7%	-0.9%	-25.0%
COc1cc(-c2nn3c(-c4ccco4)nnc3s2)cc(OC)c1OC	nt	33.3	-1.9	-0.9%	1.4%	-1.3%
Cc1ccc(S(=O)(=O)Nc2ccc3cn[nH]c3c2)cc1	2.0%	nt	nt	nt	nt	3.5%
Cc1ccc(-c2noc(CCC(=O)Nc3ccc(F)cc3Cl)n2)cc1	1.8%	nt	nt	nt	nt	-3.4%
O=C(NNC(=O)c1cccs1)c1cccnc1	2.1%	6.3	-3.5	-1.3%	10.0%	-0.4%
OC1=C(O)c2nc3cc(F)ccc3nc21	-1.0%	25.7	-1.9	-12.2%	?	12.6µM*
O=C(Cc1ccc([N+](=O)[O-])cc1)OCc1c(F)cccc1Cl	0.1%	56.3	17.1*	5.4%	10.3%	1.8%
CN1/C(=C\C=Nc2ccccc2)C(C)(C)c2ccccc21	-2.6%	-15.5	-2.3	-18.9%	-28.3%	-17.2%
Cn1c(=O)n(C)c2cc(N3CCCCC3)c(NC(=O)c3c(F)cccc3F)cc21	2.3%	nt	nt	nt	nt	-0.7%
CCc1ccc(NC(=O)Cn2c(-c3cncs3)nc3ccccc32)cc1	-1.1%	nt	nt	nt	nt	-1.3%
CNC1=CN=C(c2ccccc2)c2cc(Cl)ccc2N1	nt	-12.8	-1.0	nt	4.1%	nt
SMILES	TbPYK inhibitor	Shiga toxin inh	Cycloheximide cs	LmPK inh	FBPA Giardia inh	Sm TGR block
CC(=O)N1CCN(c2csc3ccc(F)cc3c2=O)CC1	-14.8%	nt	nt	nt	nt	89.1µM*
O=C(COC(=O)c1ccc(Cl)nc1)c1ccc2c(c1)OCCO2	-2.8%	100.0*	44.2*	-7.0%	0.1%	-3.6%
CCOC(=O)Nc1nc(-c2ccc(F)cc2F)cs1	1.6%	12.0*	54.5*	0.7%	-2.1%	-7.0%
COc1ccc2oc(-c3cccc(NC(=O)c4cc([N+](=O)[O-])ccc4N4CCOCC4)c3)nc2c1	-2.3%	nt	nt	nt	nt	2.9%
Oc1ccc(CN2CCN(c3ccccc3)CC2)c2cccnc12	3.6%	1.0	-2.1	3.1%	-20.9%	1.41µM*
Cc1ccc(-c2cc(-c3c(C)nn(C)c(=O)c3N)[nH]n2)cc1	-0.2%	29.9	25.5*	-4.5%	0.2%	4.7%
Cn1cc(CN2CCc3ccccc3C2)c2ccccc21	1.0%	-16.8	-0.8	1.9%	-28.5%	?
Cc1[nH]nc2c1C(c1ccc(Cl)cc1)C(C#N)=C(N)O2 (stereo not drawn)	1.7%	-12.5	19.3*	-3.6%	-6.1%	?
COc1ccc2cc3cc(C(=O)Nc4ccccc4C)oc3nc2c1	5.0%	nt	nt	nt	nt	-9.3%
CCCCOc1cccc(C(=O)N(Cc2sccc2C)C2CCS(=O)(=O)C2)c1 (stereo not drawn)	3.4%	nt	nt	nt	nt	2.5%
Cc1cccc(-c2nc(CS(=O)CC(=O)NC3CCCC(C)C3C)c(C)o2)c1 (stereo not drawn)	3.3%	11.9	4.6	-1.1%	-8.8%	5.01µM*
COc1ccccc1NC(=O)Nc1ccc(F)c(F)c1	-2.5%	80.9*	66.2*	?	-23.2%	7.6%
CCc1ccccc1NC(=O)Nc1cc(C(=O)NCc2cccc(F)c2)ccc1N1CCCC1	-3.1%	nt	nt	nt	nt	0.7%
Cc1cccc(CC2CC(=O)N(c3nc4ccccc4s3)C2=O)c1 (stereo not drawn)	2.0%	-6.7	-1.5	3.3%	-0.1%	nt
COc1cccc(NC(=O)CSc2nc3cc(OC)c(OC)cc3c3nc(-c4ccccc4)nn23)c1	2.9%	nt	nt	nt	nt	37.9%
CCOC(=O)c1c(C)[nH]c(C)c1C(=O)COC(=O)c1ccc(Cl)nc1	19.6%	nt	nt	nt	nt	nt
O=C(Nc1cccnc1)c1ccc(COc2ccccc2Br)cc1	-8.1%	31.9	24.3*	-5.7%	0.3%	-1.0%
CCOC(=O)Cc1csc(N/N=C/c2ccc(C(F)(F)F)cc2)n1	5.6%	25.1	22.3*	7.4%	-1.1%	0.1%
C#CCNC(=O)C1=C[C@@H](c2ccc3c(c2)OCO3)[C@H](CCCO)[C@@H](OCC)O1	-5.7%	-1.6	-1.8	6.0%	-2.7%	44.7µM*
CSC1=C(C#N)C(c2ccc(Cl)cc2)C2=C(CC(C)(C)CC2=O)N1 (stereo not drawn)	2.9%	27.5	-5.5	5.7%	-6.7%	28.2µM*
CN(C(=O)CSc1nc2ccc(NC(=O)CCc3ccccc3)cc2s1)c1ccccc1	1.2%	nt	nt	nt	nt	-10.4%
O=C(c1cc2n(n1)C(C(F)(F)F)CC(c1ccco1)N2)N1CCc2ccccc2C1 (stereo not drawn)	2.3%	-11.4	-1.0	5.6%	-22.5%	?
O=C(Oc1ccc2ccccc2c1Cl)N1CCCC1	-5.9%	58.9*	37.6*	-4.4%	-3.5%	-6.0%
Cc1ccc2sc(C)[n+](CCO)c2c1	-22.6%	-7.1	-5.0	0.3%[11.5 µM]	-20.3%	25.1µM*
CCO[C@H]1OC(C(=O)Nc2ccccc2)=C[C@@H](C)[C@@H]1CCCO	2.0%	5.6	10.7*	-1.8%	5.3%	2.6%
